Data on 14 molecules can be found in PubChem BioAssay.

In test [1] the test system is Plasmodium falciparum Sir2 (PF13_0152, Sir2A). Put plainly: pfSir2 binders on small-molecule microarrays, primary screen, biochemical, small-molecule microarray, 635 nm fluorescence (AID 1098).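 Also: score merges spot fluorescence intensity with its signal-to-noise ratio.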 The settings on record: small-molecule microarray binding, fluorescence 635 nm; higher = more signal.
Test [2] can be described thus: small-molecule microarray binders of probe aDKK1, primary screen, biochemical, biotinylated probe, 635/667 nm fluorescence (AID 1099).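 Also: score merges 667nm spot fluorescence with signal to noise across triplicate slides; reference of the scale not given here.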 The settings on record: higher = more signal.
Test [3] in a line: small-molecule microarray binders of probe aCHRDL2, primary screen, biochemical, biotinylated probe, 635/667 nm fluorescence (AID 1100). The settings on record: higher = more signal.
Test [4] in a line: splicing luciferase reporter signal modulators, primary screen, spliceosome inhibition project, cell-based, HEK293, splice +/- reporter (AID 1101).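 Also: HEK293 cells carrying a splicing-competent luciferase reporter gene; test concentration not given here.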 The settings on record: luminescence, 24 h, higher = more signal, called active from +8 up or from −8 down.
For test [5], the target named is Fibroblast growth factor 10 (Homo sapiens) (UniProt O15520). Put plainly: FGF10 binders on small-molecule microarrays, primary screen, biochemical, small-molecule microarray, 635 nm fluorescence (AID 1102). The settings on record: FGF10 binding, fluorescence 635 nm, higher = more signal.
Test [6] relates to glycogen synthase kinase-3 (GSK3A per assay name; protocol says GSK3B). The test is described as follows: GSK3 binders on small-molecule microarrays, primary screen, biochemical, small-molecule microarray, 635 nm fluorescence, GSK3A (AID 1103). Also: the record names both GSK3A and GSK3B. The conditions noted are these: small-molecule microarray binding, fluorescence 635 nm; higher = more signal.
For test [7], the target named is Epidermal growth factor receptor (Homo sapiens) (UniProt P00533). Put plainly: EGFR binders on small-molecule microarrays, primary screen, biochemical, small-molecule microarray, 635 nm fluorescence (AID 1104).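 Also: score merges 667 nm emission intensity with spot signal to noise over triplicate slides.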 The conditions noted are these: EGFR binding, higher = more signal.
Test [8] addresses Follistatin-related protein 3 (Homo sapiens) (UniProt O95633). Put plainly: FSTL3 binders on small-molecule microarrays, primary screen, biochemical, small-molecule microarray, 635 nm fluorescence (AID 1105).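 Also: score merges emission near 667 nm and signal to noise per printed spot across three slides.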 The conditions noted are these: FSTL3 binding, higher = more signal.
Test [9] deals with Dickkopf-related protein 1 (Homo sapiens) (UniProt O94907). Put plainly: DKK1 binders on small-molecule microarrays, primary screen, biochemical, small-molecule microarray, 635 nm fluorescence scan (AID 1106).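 Also: score merges emission near 667 nm with signal to noise over three replicate slides.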 The settings on record: DKK1 binding, higher = more signal.
Test [10] relates to Inhibin beta A chain (activin A). The test is described as follows: INHBA (activin A) binders on microarrays, primary screen, biochemical, small-molecule microarray, 635 nm fluorescence scan (AID 1107).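 Also: mouse activin A protein probed at 4.33 µg/mL on printed slides; score merges bound-protein fluorescence near 667 nm with spot signal-to-noise.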 The settings on record: small-molecule microarray binding, higher = more signal.

Activity calls are given as the source filed them.

Chain of Dickkopf-related protein 1 (Homo sapiens) (O94907 whole entry, looked up): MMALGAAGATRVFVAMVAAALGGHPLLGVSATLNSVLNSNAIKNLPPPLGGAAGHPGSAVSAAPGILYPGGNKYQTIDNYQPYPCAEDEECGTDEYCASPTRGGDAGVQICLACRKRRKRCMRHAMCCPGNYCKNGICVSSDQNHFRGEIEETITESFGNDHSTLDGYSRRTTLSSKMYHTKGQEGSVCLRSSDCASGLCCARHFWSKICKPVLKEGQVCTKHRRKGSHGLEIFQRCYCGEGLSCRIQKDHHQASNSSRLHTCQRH
Chain of Follistatin-related protein 3 (Homo sapiens) (O95633 whole entry, looked up): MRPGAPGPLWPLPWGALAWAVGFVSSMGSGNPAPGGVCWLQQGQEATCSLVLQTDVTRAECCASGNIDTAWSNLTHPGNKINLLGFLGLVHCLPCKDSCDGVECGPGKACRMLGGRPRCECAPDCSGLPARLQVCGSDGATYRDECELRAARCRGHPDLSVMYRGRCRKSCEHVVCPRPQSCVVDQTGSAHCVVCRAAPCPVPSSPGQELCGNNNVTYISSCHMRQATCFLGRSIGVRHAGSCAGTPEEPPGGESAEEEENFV
Chain of Fibroblast growth factor 10 (Homo sapiens) (O15520 whole entry, looked up): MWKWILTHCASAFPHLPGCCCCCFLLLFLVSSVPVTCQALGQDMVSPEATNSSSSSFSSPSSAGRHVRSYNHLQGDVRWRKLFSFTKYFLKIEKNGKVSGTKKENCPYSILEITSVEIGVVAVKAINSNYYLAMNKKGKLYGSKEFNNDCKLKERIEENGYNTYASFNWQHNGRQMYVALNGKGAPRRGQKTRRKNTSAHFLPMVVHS
Chain of Epidermal growth factor receptor (Homo sapiens) (P00533 whole entry, looked up): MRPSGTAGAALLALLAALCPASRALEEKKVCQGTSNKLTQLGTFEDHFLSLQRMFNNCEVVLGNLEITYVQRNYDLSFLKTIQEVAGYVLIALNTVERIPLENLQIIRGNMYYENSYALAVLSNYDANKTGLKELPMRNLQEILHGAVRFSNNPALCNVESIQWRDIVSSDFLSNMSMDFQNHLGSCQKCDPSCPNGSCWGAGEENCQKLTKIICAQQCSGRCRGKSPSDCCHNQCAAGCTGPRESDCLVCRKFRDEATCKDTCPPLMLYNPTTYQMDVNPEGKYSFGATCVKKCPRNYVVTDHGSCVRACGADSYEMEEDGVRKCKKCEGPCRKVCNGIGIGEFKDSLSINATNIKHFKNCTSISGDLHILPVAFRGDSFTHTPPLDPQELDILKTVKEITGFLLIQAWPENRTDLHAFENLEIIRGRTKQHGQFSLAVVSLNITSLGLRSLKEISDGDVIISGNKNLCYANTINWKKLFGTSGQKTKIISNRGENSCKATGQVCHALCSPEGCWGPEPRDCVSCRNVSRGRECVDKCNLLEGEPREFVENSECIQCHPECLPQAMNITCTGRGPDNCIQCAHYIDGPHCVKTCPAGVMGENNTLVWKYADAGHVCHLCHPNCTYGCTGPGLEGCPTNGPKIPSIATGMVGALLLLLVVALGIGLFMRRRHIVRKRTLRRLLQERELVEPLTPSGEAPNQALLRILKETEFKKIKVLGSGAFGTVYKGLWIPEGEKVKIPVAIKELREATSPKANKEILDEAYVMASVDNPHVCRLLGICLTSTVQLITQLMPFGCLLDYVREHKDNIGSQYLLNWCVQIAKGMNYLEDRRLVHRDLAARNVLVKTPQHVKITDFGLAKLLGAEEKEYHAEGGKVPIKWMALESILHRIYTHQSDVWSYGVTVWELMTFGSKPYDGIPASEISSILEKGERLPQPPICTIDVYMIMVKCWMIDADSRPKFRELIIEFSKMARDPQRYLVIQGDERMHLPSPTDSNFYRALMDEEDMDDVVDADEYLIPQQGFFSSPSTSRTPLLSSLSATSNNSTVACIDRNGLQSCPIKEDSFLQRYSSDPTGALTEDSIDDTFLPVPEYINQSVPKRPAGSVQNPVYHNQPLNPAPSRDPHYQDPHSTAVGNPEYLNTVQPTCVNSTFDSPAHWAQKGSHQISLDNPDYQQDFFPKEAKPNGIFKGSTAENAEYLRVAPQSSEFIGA

For `CCCC[C@@H](O)C1=C(COc2ccccc2)Cn2c(=O)n(-c3ccccc3)c(=O)n2[C@H]1CO`, the composite z-score in test [1] was -0.229; in [2] it was -0.396; in test [3] it was -0.444; in [5], 0.217; in test [6], 0.106; in [7], 0.111. The composite z-score is -0.423 in test [8], -0.0681 in [9] and 0.606 in test [10]. In test [4], the z-score was -2.11 (inactive).

For `C[N+](C)(C)CCCCCCNC(=O)[C@H]1C[C@H]2C(=O)N3CCC[C@H]3C(=O)N2[C@H]1c1cccc(OCCO)c1`, the composite z-score in [1] is 1.66; in [2], 0.273; in test [3], -0.155; in [5], 0.755; in test [6], 1.23; in test [7], 0.907. The composite z-score worked out at 1.3 in test [8], 0.705 in test [9] and 0.959 in test [10]. Besides, in test [4], the z-score is 0.592 (inactive).

As to `CN(C)C(=O)[C@@]1(Cc2ccccc2N=[N+]=[N-])N=C(c2ccc(OCCCO)cc2)O[C@H]1c1ccccc1N=[N+]=[N-]`, the composite z-score in test [1] was 0.974; in test [2], 1.19; in test [3], 0.7; in test [5] it was 0.817; in test [6], 1.29; in test [7], 0.284. Moreover, the composite z-score in test [8] amounted to 0.347; in test [9] it was 0.0393; in test [10] it was 1.28. Also, the z-score in test [4] was -0.167 (inactive).

`CCCCCCC#C[Si](O[C@H](c1ccccc1)c1cn(Cc2cccc(Cl)c2)nn1)(C(C)C)C(C)C`: the composite z-score in test [1] is 1.11; in [2], -0.166; in test [3] it was -0.287; in test [5], 0.155; in test [6], 0.57; in test [7], 0.269. For the same molecule, the composite z-score was 0.309 in test [8], 0.0628 in test [9] and 0.308 in test [10]. Also, the z-score in [4] was -0.577 (inactive).

Consider `COC(=O)[C@@]1(Cc2ccc(F)cc2)[C@H]2c3cc(C(=O)N(C)C)n(CCSCCO)c3C[C@H]2CN1C(=O)c1ccccc1`, for which the composite z-score in test [1] stood at 0.74; in test [2] it was 0.983; in test [3] it was 1.02; in test [5], 0.438; in test [6], 0.266; in [7], 0.168. For the same molecule, the composite z-score in test [8] was 0.322; in test [9], -0.0642; in [10] it was 0.655. In addition, in test [4], the z-score is -1.22 (inactive).

As to `COc1ccc([Si](C)(C)[C@H]2[C@H](CCn3cc(CCO)nn3)O[C@@]3(C(=O)N(Cc4cccc(N5C(=O)c6cccc7cccc5c67)c4)c4ccccc43)[C@@H]2C)cc1`, the composite z-score in test [1] is 1.23; in test [2], -0.0314; in test [3], -0.567; in test [5], 1.27; in [6] it was 0.719; in test [7] it was 0.268. Besides, the composite z-score is 0.81 in [8], 0.848 in test [9] and -0.427 in test [10]. In test [4], the z-score was -1.61 (inactive).

Consider `C[C@]12C(=O)N(CCCO)[C@@H]3C(=O)N(c4ccc(Cl)cc4)CC=CC31O[C@@H]1/C=C\CCCOC(=O)C12` (stereo not given in full), for which the composite z-score in test [1] was 1.83; in test [2], -0.275; in test [3], 0.62; in [5] it was -0.747; in [6], -1.07; in test [7], -0.887. The composite z-score in [8] is -0.538; in test [9], -1.01; in test [10] it was 0.232. Also, in test [4], the z-score was 0.158 (inactive).

On to `COCCCNC(=O)[C@@]1(C)c2ccccc2C(=O)N(c2ccc(C)cn2)[C@H]1c1ccc(CO)cc1`, for which the composite z-score in test [1] is 0.963; in [2] it was -0.748; in test [3] it was -0.75; in test [5], -1.15; in test [6] it was -0.799; in [7], -0.626. Also, the figures for the composite z-score in [8], in test [9] and in [10] were -0.551, -0.813 and 0.534, respectively. In addition, the z-score in [4] was 0.532 (inactive).

With `COC(=O)[C@H]1N=C(c2ccc(OCCCO)cc2)O[C@H]1c1ccccc1CN=[N+]=[N-]`, the composite z-score in test [1] is 0.555; in test [2] it was 0.613; in test [3] it was 1.22; in test [5], -0.418; in test [6], -1.04; in test [7], -0.771. For the same molecule, the composite z-score was -0.605 in test [8], -1.56 in [9] and 0.635 in test [10]. In test [4], the z-score is -0.0171 (inactive).

For the molecule `C=C(/C(=C/C[C@@H](OC(=O)c1ccncc1)c1cccc(OCCO)c1)c1cc(C(=O)OC)ccc1OC)C(C)C`, the composite z-score in test [1] is 1.57; in [2], -0.17; in test [3] it was -0.115; in [5], 0.709; in test [6], 0.366; in test [7] it was -0.0516. Also, the composite z-score turned out to be 0.59 in [8], 0.0661 in [9] and 0.635 in [10]. Besides, in test [4], the z-score is -0.71 (inactive).

Consider `CCCNC(=O)[C@@H]1c2ccccc2C(=O)N(CC23CC4CC(CC(C4)C2)C3)[C@H]1c1ccc(CO)cc1`, for which the composite z-score in test [1] was found to be 1.6; in test [2] it was 0.831; in test [3], 0.718; in test [5], 1.12; in test [6], 1.15; in test [7], 0.457. Also, the composite z-score in test [8] turned out to be 1.23; in [9], 1.11; in test [10] it was 0.425. Besides, in [4], the z-score is -0.254 (inactive).

Take `C=C(C)[C@@H]1CC=C(C(O)C2C=CC3C(=O)N(C4CCCCC4)C(=O)C3N2Nc2ccc(OC)cc2)CC1` (stereo not given in full): the composite z-score in [1] was 1.37; in test [2] it was 0.326; in test [3], 0.826; in [5], 1.03; in test [6], 1.31; in [7] it was 0.367. In addition, the composite z-score in test [8] was determined as 1.37; in [9], 0.21; in test [10], 0.918. Moreover, the z-score in test [4] is -0.603 (inactive).

In the case of `O=C1OCC=C[C@H]2OC34C=CCN(CCN5CCOCC5)C(=O)[C@H]3N(CCCCCO)C(=O)[C@@H]4[C@@H]12` (stereo not given in full), the composite z-score was 1.35 in [1]; -0.284 in test [2]; -0.227 in test [3]; -0.736 in [5]; -0.0692 in test [6]; -0.411 in test [7]. Further, the composite z-score in test [8] was -0.412; in test [9], -0.24; in [10], 0.77. Moreover, the z-score in [4] was 0.636 (inactive).

For `N#Cc1ccc(NN2C(C(O)c3ccccc3)C=CC3C(=O)N(c4ccccc4)C(=O)C32)cc1` (stereo not given), the composite z-score in test [1] is 1.3; in [2], 0.313; in test [3], 0.557; in test [5] it was 0.968; in [6], -0.353; in test [7], -0.0382. Also, the composite z-score was 0.441 in test [8], -0.257 in test [9] and 0.658 in test [10]. Moreover, in [4], the z-score is 1.3 (inactive).
